# Sampled rows, rich in hits. Any-hit rate of the full collection: about 2.9%.
# A549 viability: A549 cytotoxicity, counter-screen for Nrf2 inhibitors. Potency, µM (series often up to 46 µM), for the others: at the top dose activity change, negative = cytotoxicity, usual class: inhibitors. A549 ARE-Fluc cells, CellTiter-Fluor viability, 18-24 h. 0.16% of 390,000 active; also: % is scaled to controls: 0 for no effect and ±100 for the full control effect
#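 A549 ARE_Fluc cells in 5% FBS OPTI-MEM were exposed to compounds in concentration-response for 18-24 h at 37 deg C. Viability was read by CellTiter-Fluor fluorescence (Ex 405/Em 525) after 30 min, before the luciferase read.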
# Nrf2 inh: blocks Nrf2 signaling. A549 ARE-Fluc reporter, luciferase luminescence, 18-24 h. Potency, µM (highest dose often 46 µM), without a hit: top-dose activity change, negative = inhibition, most hits filed as inhibitors. 2.1% of 360,000 active. AID 504444; also: % is scaled to controls: 0 for no effect and ±100 for the full control effect; nearly all actives have a fitted effect of over 60% in size
#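 A549 ARE_Fluc cells, 5000/well, 5% FBS OPTI-MEM; compounds in dose-response, 18-24 h at 37 °C/5% CO2; CellTiter-Fluor viability read (Ex 405/Em 525), then BugLite luciferase luminescence = Nrf2 activity.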
# S2 tox: cell viability loss in ATXN counter-screen; S2 cells (HEK-293 line with an ATXN2-luciferase reporter) viability, CellTiter-Fluor protease fluorescence, 24 h; Potency, µM (doses to about 56.7 µM), actives largely listed as cytotoxic; 0.49% of 400,000 active; also: nearly all actives have a fitted effect of over 40% in size
# Nrf2 ARE act: activates Nrf2 signaling; AREc32 ARE-luciferase reporter (MCF7-derived line), luminescence, 24 h; Potency, µM (series often up to 46.1 µM), inactives show at the highest dose activation, most hits filed as activators; 0.31% of 410,000 active; AID 624171; also: % of control where 0% means no effect; nearly all actives have a fitted effect of over 65% in size
#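 Steps: seed AREc32_Fluc cells (1000/well, 5% FBS OPTI-MEM); incubate overnight at 37 deg C; add 23 nL compound; incubate 24 hr; add Steady-Glo; hold 30 min RT; read luminescence.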
# ATXN2 expr inh: inhibitors of ATXN2 expression. Potency, µM (titrated, usually from 57 µM), inactives show at the highest dose activity change, negative = inhibition, most hits filed as inhibitors. 0.72% of 360,000 active. AID 1745845. HEK-293 ATXN2-luciferase reporter, luminescence, 24 h; also: % is scaled to controls: 0 for no effect and ±100 for the full control effect; nearly all actives have a fitted effect of over 55% in size
#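 ATXN2-luciferase reporter cells (luciferase flanked by upstream and downstream ATXN2 gene portions) were treated 24 h at 37 °C with compounds at up to 57 uM. SteadyGlo luminescence gave expression; GF-AFC fluorescence gave viability.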
# Starred values were filed as active, the others as inactive; i = inactive; ? = inconclusive; nt = not tested or not shown; [ ] = remark or other dose. Calls follow the shape of the dose curve; as a rule, active = well fitted curve in the direction sought with a large enough effect; inconclusive = small, poorly fitted or top-dose-only effect, or another doubt; inactive = no such curve, though single readings can be large; an effect the other way counts as inactive or inconclusive. Potency is read from the fitted curve at half-maximal effect.
SMILES,A549 viability,Nrf2 inh,S2 tox,Nrf2 ARE act,ATXN2 expr inh
CC(C)CNc1nc(C#N)nc(Nc2ccccc2)n1,-15%,?,nt,nt,nt
COc1ccccc1-c1cc(C(F)(F)F)nc(S(=O)(=O)CCCC(=O)O)n1,-18%,nt,?,11µM*,?
Cc1cccc(-c2[nH]ncc2-c2ccc3ncccc3n2)n1,nt,nt,nt,nt,6%
CN1CCN(CCCNC(=O)c2ccc(/C=C3\Sc4ccccc4N(Cc4ccc(F)cc4)C3=O)cc2)CC1,4%,26%,?,-3%,nt
CCCCNc1cc(NC2CCCCC2)c2c3c(onc13)-c1ccccc1C2=O,-5%,-5%,i,1%,0%
CC(=O)c1c(C(C)=O)c(C)n(-c2nc(-c3ccc(Br)cc3)c(C)s2)c1C,?,26µM*,i,0%,-27%
CNC(=O)c1c(I)c(NC(=O)CCCCC(=O)Nc2c(I)c(C(=O)O)c(I)c(C(=O)NC)c2I)c(I)c(C(=O)O)c1I,nt,nt,i,nt,-4%
CCOC(=O)c1cnc(-n2nc(C)cc2C)nc1NNc1nc(C)cc(C)n1,5%,-17%,i,1%,nt
CSc1ccc(C(=O)C2CCCN(C(=O)CCn3cncn3)C2)cc1 (configuration not stated),-2%,24%,i,-1%,0%
O=C(C1COc2cc(S(=O)(=O)Nc3ccc(Cl)cc3)ccc2O1)N1CCCC1 (configuration not stated),-5%,26µM*,i,0%,-14%
Cc1nn(CC(=O)N2c3ccccc3NC(=O)C2(C)C)c(C)c1[N+](=O)[O-],-9%,14%,i,?,nt
CC(C)(C)OC(=O)CC[C@@H](C(=O)NCCCCCCCCCCC(=O)N1CCN(C(=O)OC(C)(C)C)CC1)n1cc(CCCCCNC(=O)OC(C)(C)C)nn1,0%,?,i,5%,8%
CCC[C@@H](CN[C@@H](CNC)[C@H](C)CC)NCC1CCC(C(C)(C)C)CC1 (some centres not stated),-10%,-19%,nt,-3%,?
COc1ccccc1CNC(=O)C1CCN(S(=O)(=O)c2ccc3c(ccn3C)c2)CC1,8%,nt,i,2%,10%
O=C(/C=C/c1c(F)cccc1Cl)c1ccc(O)cc1,-3%,-15%,i,13µM*,24%
O=C(Nc1ccccc1)c1cccc(S(=O)(=O)Nc2ccccn2)c1,3%,-8%,i,0%,-2%
C=CC(=O)Nc1cccc(N(C)c2ccnc(Nc3ccc(N4CCN(C)CC4)cc3)n2)c1,1µM*,?,16µM*,6%,?
CCC1(C2CCN(C(=O)c3ccc(C)c(C)c3)CC2)NC(=O)N(CCc2scnc2C)C1=O (configuration not stated),nt,nt,i,nt,nt
Cc1cccc(Cl)c1NC(=O)N1CCN(c2ccnc3cc(Cl)ccc23)CC1,-11%,9.2µM*,?,0%,nt
CCc1ccc(S(=O)(=O)Nc2c(NC3CCCCC3)c3ccccc3oc2=O)cc1,-18%,26µM*,i,0%,-12%
O=C(COc1ccccc1)Nc1ccccc1Oc1ccccc1,22%,?,i,-1%[9.22 µM],19%
C/C(=N\NC(=O)c1c(Cl)c(C)nn1C)c1cccc(NC(=O)c2cccc(F)c2)c1,0%,9.2µM*,i,4%,-33%
CN(Cc1ccccc1)CC1CCCN(CCc2ccccc2F)C1 (configuration not stated),-18%,-11%,i,-1%,-20%
Cc1c(CC(=O)O)c(=O)oc2cc3c(cc12)CCC(C)(C)O3,2%,-13%,i,1%,nt
O=C(O)C[C@H](O)C[C@H](O)C=Cc1c(C2CC2)nc2ccccc2c1-c1ccc(F)cc1,nt,nt,nt,nt,33%
SMILES,A549 viability,Nrf2 inh,S2 tox,Nrf2 ARE act,ATXN2 expr inh
CCn1c(-c2ccccc2Cl)nn(CC(=O)Nc2cc(Cl)ccc2Cl)c1=S,-11%,16µM*,i,6%,-25%
O=C(O)c1ccc(N/N=C/C=C/c2ccc([N+](=O)[O-])o2)cc1,?,?,?,14µM*,-15%
CC(/C=N/n1c(-c2cc(C)[nH]n2)n[nH]c1=S)=C\c1ccco1,-12%,-9%,i,5%,-3%
CNc1nc(C#N)nc(Nc2ccccc2)n1,1%,4%,nt,nt,nt
COc1cccc(-c2cnc(-c3ccncc3)nc2C2CCN(C(=O)Cc3csc(C)n3)CC2)c1,nt,nt,i,nt,nt
CC1(N2CCCCC2)C(=O)c2ccccc2C1=O,0%,14%,i,2%,-2%
CCCCC(=O)Nc1ccc(C)c(S(=O)(=O)N2CCCCCC2)c1,?,16µM*,i,5%,-9%
O=C(CCn1c(=O)c2sccc2n(Cc2ccccc2F)c1=O)NCc1ccc2c(c1)OCO2,-4%,-3%,nt,0%,nt
CC(=O)[C@@]1(O)Cc2c(O)c3c(c(O)c2[C@H](O[C@H]2C[C@H](N)[C@H](O)[C@H](C)O2)C1)C(=O)c1ccccc1C3=O,nt,nt,?,-2%,-74%
CCOc1ccc(NS(=O)(=O)c2ccc(NC(=O)c3ccccc3C(=O)O)cc2)cc1,1%,-8%,i,0%,-12%
COc1cc(C(=O)OC(COCCC(C)C)CN2CCOCC2)cc(OC)c1OC (configuration not stated),nt,nt,i,nt,1%
Cc1nn(C)c(C)c1CNC(=O)c1nn2c(c1Cl)NC(c1cccs1)CC2C(F)(F)F (configuration not stated),-12%,16µM*,?,3%,?
Cc1ccc(NC(=O)OCC(F)(F)C(F)F)cc1NC(=O)OCC(F)(F)C(F)F,nt,18µM*,i,2%,-6%
Cc1ccc2c(c1)nnn2C1CCN(S(=O)(=O)c2ccc(C(=O)N3C(C)CCCC3C)cc2)CC1 (configuration not stated),?,10µM*,?,6%,?
O=C1C=CC(=C(c2ccc(O)cc2)c2ccc(O)cc2)C=C1,23µM*,13µM*,16µM*,-3%,?
COc1ccc(NC(=O)c2oc3ccccc3c2NC(=O)c2cc(OC)c(OC)c(OC)c2)cc1,1%,?,i,0%,-21%
Cc1cccc(C2CC(=O)Nc3cc4c(cc32)OCO4)c1 (configuration not stated),2%,?,?,0%,-32%
COc1ccccc1OCC(=O)Nc1nnc(-c2ccco2)s1,11%,7%,i,11µM*,14%
COc1ccc(C(=O)Nc2nc(-c3ccc([N+](=O)[O-])cc3)c(-c3ccccc3)s2)cc1,-29%,13µM*,i,0%,-16%
COCCNC(=O)c1cccc(Nc2nc(-c3ccccc3)c3cc(Cl)ccc3n2)c1,?,15µM*,i,2%,?
O=C(Nc1nc(-c2ccccc2)cs1)c1cccc([N+](=O)[O-])c1,-24%,8.2µM*,i,5%,-1%
Cc1ccc(NC(=O)c2ccc(N/N=C/c3cccc(O)c3)c([N+](=O)[O-])c2)cc1,?,18µM*,?,3%,?
CC(=O)N1CCN(c2ccnc3cc(Cl)ccc23)CC1,2%,?,i,0%,-30%
O=C(N/N=C/c1cc(Br)cc(Cl)c1O)c1ccc2c(c1)OCO2,-6%,?,i,0%,13µM*
O=C(c1ccc2c(c1)C(=O)N(CCCO)C2=O)c1ccc2c(c1)C(=O)N(CCCO)C2=O,7%,nt,i,-1%,-1%

# Bioassay records as filed in PubChem.
